Experimental findings from PubChem BioAssay are described below.

For this assay, the system named is Sonic hedgehog protein (Shh). Kind of assay: Sonic hedgehog microarray binding compounds – biochemical, small-molecule microarray, 635/667 nm fluorescence, primary screen (AID 1151).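 Note: Shh protein binding to compounds spotted on small-molecule microarray slides; score combines spot fluorescence intensity with signal-to-noise across triplicate slides.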 As to conditions: 635 nm fluorescence, higher = more signal.
With `CCCCC(O)C1C=CC2C(=O)N(C3CCCCC3)C(=O)C2N1Nc1ccc(OC)cc1` (stereo not drawn), the composite z-score was 0.342.

Regarding `COc1ccc(C(O)C2C=CC3C(=O)N(c4ccccc4)C(=O)C3N2Nc2ccc([N+](=O)[O-])cc2)cc1OCc1ccccc1` (stereo not drawn), the composite z-score is -0.381. For `Cc1ccc(S[C@]2(C(=O)NCc3ccccc3)CC(=O)N(Cc3ccccc3)[C@@H]2c2ccc(CO)cc2)cc1`, the composite z-score is -0.242.

Consider `C=C(COC)/C(=C/C[C@H](OC(=O)c1ccncc1)c1cccc(OCCO)c1)c1cc(C(=O)OC)ccc1OC`, for which the composite z-score was determined as 1.38. The same measure for `COC(=O)[C@@]1(Cc2ccccc2)[C@H]2c3cc(C(=O)N(C)C)n(Cc4cc(C)n(C)n4)c3C[C@H]2CN1C(=O)c1ccccc1`: 0.278; for `COC(=O)[C@@]1(Cc2ccccc2N=[N+]=[N-])COC(c2ccc(OCCCO)cc2)=N1`: -0.0614. `CN1CCC(CCCO)=CC1c1ccc(CN2CCCC2)cc1` (stereo not drawn): the composite z-score came to 2.08. `CC(=CC1CCCCC1)[C@@H](NC(=O)c1ccc(C(F)(F)F)cc1)c1ccc(-c2ccccc2)cc1` displayed a composite z-score of -0.129.
